Assay outcomes from PubChem.
Shown are actives, neighbours in structure and some others; about 28% of the full set was active somewhere.
CYP2C19 inh: blocks human cytochrome P450 2C19; CYP2C19 Supersomes, luciferin-H EGE luminescence, 30 min; inhibition, % at 5 µM; P33261; AID 778; 96,000 tested, 21% active;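 active = CYP2C19 inhibition above a set limit at 5 µM in the primary screen, cut at about 50% in these data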;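 note: plate controls were negative control wells for no effect and 2.5 mM tranylcypromine positive control for full effect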
PTK2B oligo ant: blocks oligomerization of human Pyk2 in cells; Q293 cells, Pyk2 FERM NanoBiT luminescence; hits give low values; z-score (the deposit names both 25 µM and 10 µM); 99,000 tested, 0.83% active; Q14289; AID 1347419;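 active = Z-score of -3 or lower, scaled per plate to the spread of control and sample wells; inactive = z-score above -3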;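 note: negative z-score means lost luminescence so less FERM oligomerization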
Target sequence (Q14289 whole entry, looked up): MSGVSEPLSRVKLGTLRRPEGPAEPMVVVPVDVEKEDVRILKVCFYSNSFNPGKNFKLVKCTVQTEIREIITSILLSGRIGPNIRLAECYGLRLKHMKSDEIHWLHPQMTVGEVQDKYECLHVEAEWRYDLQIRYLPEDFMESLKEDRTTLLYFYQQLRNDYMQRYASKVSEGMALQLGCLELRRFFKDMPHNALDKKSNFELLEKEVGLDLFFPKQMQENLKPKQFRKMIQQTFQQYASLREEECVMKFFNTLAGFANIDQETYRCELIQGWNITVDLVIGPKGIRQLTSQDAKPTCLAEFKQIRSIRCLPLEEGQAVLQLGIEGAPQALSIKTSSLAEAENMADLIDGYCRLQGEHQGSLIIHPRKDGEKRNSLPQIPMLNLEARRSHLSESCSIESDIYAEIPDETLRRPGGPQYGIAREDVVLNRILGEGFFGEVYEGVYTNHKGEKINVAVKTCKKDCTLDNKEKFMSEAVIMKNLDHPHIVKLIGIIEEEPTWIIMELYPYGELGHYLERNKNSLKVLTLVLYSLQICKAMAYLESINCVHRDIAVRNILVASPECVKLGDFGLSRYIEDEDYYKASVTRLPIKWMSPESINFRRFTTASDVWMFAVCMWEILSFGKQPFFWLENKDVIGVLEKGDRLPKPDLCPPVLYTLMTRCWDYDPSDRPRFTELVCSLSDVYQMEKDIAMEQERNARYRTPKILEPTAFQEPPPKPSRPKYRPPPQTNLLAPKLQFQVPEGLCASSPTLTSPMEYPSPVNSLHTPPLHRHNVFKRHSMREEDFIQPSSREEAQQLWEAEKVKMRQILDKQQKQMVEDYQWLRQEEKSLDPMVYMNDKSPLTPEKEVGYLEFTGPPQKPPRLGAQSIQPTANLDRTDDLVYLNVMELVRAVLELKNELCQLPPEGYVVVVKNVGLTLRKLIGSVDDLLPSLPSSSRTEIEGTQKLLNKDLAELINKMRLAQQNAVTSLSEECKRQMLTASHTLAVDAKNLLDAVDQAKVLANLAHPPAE
CYP2C19 act: cytochrome P450 2C19 (human) activation; AID 1025; recombinant CYP2C19, luciferin-H EGE luminescence; hits give high values; 0 = fully inhibited enzyme, 1 = untreated enzyme; 96,000 tested, under 10 active; activation factor at 5 µM; P33261;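 active = activation factor of at least 2 at 5 µM in the primary screen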;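 note: 0 = wells with 2.5 mM tranylcypromine and 1 = vehicle-only wells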
CYP2C9 act: increases human cytochrome P450 2C9 activity; recombinant CYP2C9, luciferin-H conversion, luminescence; hits give high values; factor 1 = untreated enzyme, 0 = blocked; P11712; activation factor at 5 µM; AID 1024; 96,000 tested, 1.4% active;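 active = activation factor of 2 or more for CYP2C9 at a 5 µM dose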;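 note: 0 = sulfaphenazole-blocked wells and 1 = vehicle-only wells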
CYP2C9 inh: human CYP2C9 inhibition; P11712; 96,000 tested, 20% active; CYP2C9 Supersomes, luciferin-H conversion, luminescence; inhibition, % at 5 µM;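 active = blocking of liver enzyme CYP2C9 beyond about 50% at 5 µM, limit read from the data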
The depositor's hits bear a star; nt = no result given.

SMILES	CYP2C19 inh	PTK2B oligo ant	CYP2C19 act	CYP2C9 act	CYP2C9 inh
COc1ccc(N(CC(=O)Nc2cc(C)on2)S(=O)(=O)c2cc(C)ccc2C)cc1	98*	-1.7	0	0	95*
CC1(C)CC(=O)C(C=Nc2ccc3[nH]ncc3c2)=C(O)C1	100*	-0.73	0	0.5	49
O=C(CSc1nc2ccccc2[nH]1)NC1CCS(=O)(=O)C1 (stereo not drawn)	7	0.16	0.9	1.1	-6
COc1ccc(CCNC(=O)C2CCCN(S(=O)(=O)c3cccc4nonc34)C2)cc1OC (stereo not drawn)	27	-0.6	0.7	1	-2
C=CCSC1=C(C#N)C2(CCCCC2)C(C#N)C(=O)N1 (stereo not drawn)	58*	-0.28	0.4	0.2	83*
CCCOc1cc(CC(=O)NCc2ccco2)ccc1OC	71*	1.9	0.3	0.4	63*
Cn1ccnc1SCC(=O)Nc1cc(C(F)(F)F)ccc1N1CCOCC1	31	-0.17	0.7	0.8	22
COc1ccc(S(=O)(=O)NCCSCc2cccc(C)c2)cc1Br	48	-1.5	0.5	2.1*	-108
COCCNC(=O)C1CC(c2cccc(OC)c2)=NO1 (stereo not drawn)	7	1.1	0.9	1.1	-11
O=C1C2ON(c3ccccc3)C(c3cccnc3)C2C(=O)N1Cc1ccccc1 (stereo not drawn)	100*	-1	0	0.1	88*
O=C(Oc1ccc(Br)cc1C(=S)N1CCCC1)c1ccccc1Cl	57*	-1.5	0.4	0.6	35
C#CCOc1ccc(Br)cc1/C=N/O	64*	-0.21	0.4	0.3	66*
Cc1c(Cc2ccc3c(c2)OCO3)sc(NC(=O)C(C)(C)C)c1C#N	-8	nt	1.1	0.9	9
O=C(c1csc2c1CCCCC2)N1CCN(c2ncccn2)CC1	88*	0.3	0.1	0.1	89*
CC1CN(S(=O)(=O)Cc2ccccc2)CC(C)O1 (stereo not drawn)	66*	1.2	0.3	1.2	-22
COC(=O)COC(=O)CC(CC(N)=O)c1ccccc1 (stereo not drawn)	18	0.05	0.8	1	5
O=C(CN(c1ccc(F)cc1)S(=O)(=O)c1ccccc1)NCc1ccco1	51*	-1.9	0.5	0.3	73*
CCOC(=O)C1Cn2c(nc3c(c2=O)C(C)(C)Cc2ccccc2-3)S1 (stereo not drawn)	97*	-1.5	0	0.1	88*
COc1ccc(CN(C(=O)c2cc3ccccc3oc2=O)C2CCCC2)cc1	nt	-2.2	nt	nt	nt
CCn1c(=O)cc(SCC(=O)Nc2cc(OC)c(OC)c(OC)c2)c2ccccc21	77*	-1	0.2	2.9*	-188
O=C(NC(NC(=O)c1ccccc1)c1ccccc1)c1ccccc1	8	0.17	0.9	1	4
COc1cc(S(=O)(=O)Nc2ccccc2C)ccc1Cl	100*	-0.41	0	2*	-98
CCn1c(CNc2ccc(Cl)cc2)nnc1SCC(=O)NCc1ccccc1	67*	0.65	0.3	0.4	55*
COc1cccc2cc(-c3csc(CCn4nc(C)cc4C)n3)c(=O)oc12	82*	-1.4	0.2	0.3	66*
Cc1cc(=O)[nH]c(SCC(=O)Nc2ccc(Br)cc2)c1C#N	95*	-0.79	0.1	0.1	93*
SMILES	CYP2C19 inh	PTK2B oligo ant	CYP2C19 act	CYP2C9 act	CYP2C9 inh
O=C(NCc1cn2ccccc2n1)c1ccccc1	34	-0.53	0.7	1	0
O=C(COc1cccc(C(F)(F)F)c1)NCCCN1CCCC1=O	16	-0.1	0.8	0.7	26
CCOC(=O)Nc1oc2ccccc2c(=O)c1CN1CCOCC1	1	-1.5	1	0.9	12
CC1=C(C(=O)OCC2CCCO2)C(c2cccc(O)c2)NC(=O)N1 (stereo not drawn)	67*	1.6	0.3	0.8	20
Nn1c(SCC(=O)NCc2ccc3c(c2)OCO3)nnc1C1CC1	11	0.34	0.9	0.7	29
COc1ccc(NC2c3ccccc3C(=O)N2c2ccccn2)cc1Cl (stereo not drawn)	76*	nt	0.2	0.4	61*
CCOC(=O)c1sc(NC(=O)C2C3C=CC(C3)C2C(=O)O)nc1C (stereo not drawn)	5	0.41	1	0.6	44
COC(=O)c1oc2ccc(Cl)cc2c1-n1cccc1	58*	2	0.4	0.3	72*
O=C(CCSc1nnc2scc(-c3ccccc3)n12)Nc1nc(-c2ccccc2)ns1	13	-0.08	0.9	0.7	32
Cc1ccc(C2C(C(=O)c3sc(-c4ccccc4)nc3C)=C(O)C(=O)N2CCN(C)C)o1 (stereo not drawn)	nt	-0.33	nt	nt	nt
COc1ccc(CNC(=O)c2ccc(-c3ccccc3)cc2)cc1	3	-0.6	1	0.9	12
COc1ccc(CCNS(=O)(=O)c2ccc(S(=O)(=O)N3CCCC3)cc2)cc1OC	36	0.29	0.6	0.4	57*
C=CCn1c(=O)c2ccccc2n2c(SCc3c(C(=O)OCC)oc4ccccc34)nnc12	59*	-1.2	0.4	0.4	60*
CCc1c(C(=O)NNC(=S)NCCc2ccccc2)csc1C	nt	1.8	nt	nt	nt
c1ccc(Nc2cc(-c3ccccc3)nc3ncnn23)cc1	45	-0.48	0.5	0.8	20
C=CCn1c(SCC(=O)NC)nc2sc3c(c2c1=O)CCC3	39	0.11	0.6	0.4	59*
CCOc1ccccc1N(CC(=O)Nc1ccc2c(c1)OCCO2)S(C)(=O)=O	45	0.78	0.5	0.2	77*
CCC(Sc1nc(N)c(NC(=O)c2ccc(OC)c(OC)c2)c(=O)[nH]1)C(=O)OC (stereo not drawn)	-14	nt	1.1	1.1	-10
CC(C)(C)c1ccc(Cn2nnc3c(=O)[nH]c(C4CCN(C(=O)Cc5cccs5)CC4)nc32)cc1	91*	-2.1	0.1	0	99*
Cc1ccc(S(=O)(=O)/C(C#N)=C/c2c(N3CC(C)OC(C)C3)nc3c(C)cccn3c2=O)cc1 (stereo not drawn)	7	-1.8	0.9	0.3	72*
CCOc1cccc(N2C(=O)CC(N3CCN(c4ccc(S(=O)(=O)CC)cc4)CC3)C2=O)c1 (stereo not drawn)	6	0.02	0.9	0.7	32
OCCN1CCN(CCOc2cccc(Cl)c2)CC1	-12	0.58	1.1	1.1	-13
CCOC(=O)C1CCCN(c2nc(C)nc3c2oc2ccccc23)C1 (stereo not drawn)	58*	0.61	0.4	0.5	52*
CC1(C)CC(=O)C(CC2=C(O)CC(C)(C)CC2=O)C(=O)C1	51*	-0.05	0.5	1	3
CCOc1cc(C=C(C(=O)OC)C(=O)OC)ccc1OCc1ccc([N+](=O)[O-])cc1	22	-1.2	0.8	0.6	39
SMILES	CYP2C19 inh	PTK2B oligo ant	CYP2C19 act	CYP2C9 act	CYP2C9 inh
O=C(NCCCn1ccnc1)c1cn(Cc2ccc(F)cc2)nn1	94*	-0.16	0.1	0.4	60*
Clc1cccc(N2CCN(Cc3nc(-c4ccccc4)no3)CC2)c1	2	nt	1	0.9	14
O=S1(=O)C=CC(Nc2cccc(Cl)c2)C1 (stereo not drawn)	18	-1	0.8	0.3	71*
CC1CCN(Cc2ccc(NC(=O)CC3Oc4ccccc4NC3=O)cc2)CC1 (stereo not drawn)	-9	nt	1.1	1	3
Cc1nc2nc(C)c(CCC(=O)NCc3ccc4c(c3)OCO4)c(C)n2n1	-11	-0.77	1.1	0.9	6
CC(C)CCNC(=O)NC(=O)COC(=O)/C=C/c1cnc2ccccc2n1	23	-1.2	0.8	0.5	46
CCNC(=S)NNC(=O)Nc1ccccc1	18	-0.66	0.8	1.1	-12
